Results reported in PubChem BioAssay AID602314 (ICCB-Longwood Screening Facility, Harvard Medical School, 2012).
About 110 (0.13%) of roughly 84,000 compounds were called active. Rule as the data show it: active = inhibition above about 30% (passing the limit was not always enough); inactive = the rest. Shown is part of a subset that was picked to be rich in actives.

test system: MgrA (MarR family transcriptional regulator), Staphylococcus aureus Newman; assay: modulators of MgrA DNA binding – biochemical, S. aureus Newman, fluorescence polarization, primary screen (AID 602314); conditions: hits give high values, concentration not given here;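 also: 0% = protein plus DNA without compound and 100% = DNA alone without protein; higher means less MgrA bound to DNA so lower polarization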

| SMILES | inhibition |
| --- | --- |
| CN1C(=O)C2N=NN(c3ccccc3)C2C1=O (stereo unspecified) | 1.8% (inactive) |
| CCOCCOC(=O)C1=C(C)NC2=C(C(=O)CC(c3ccccc3)C2)C1c1cc2c(cc1Br)OCO2 (stereo unspecified) | -2.9% (inactive) |
| COc1ccc(C(=O)COC2=C(C#N)C3(CCCC3)C(C#N)C(=S)N2)cc1OC (stereo unspecified) | -1.5% (inactive) |
| O=C(NC1CCCCNC1=O)c1ccc(N2CCOCC2)nc1 (stereo unspecified) | -0.3% (inactive) |
| O=c1c2c3c(sc2ncn1Cc1nn[nH]n1)CCCC3 | -0.2% (inactive) |
| CC1CCCN(c2ncccc2C(=O)NCC2CCCO2)C1 (stereo unspecified) | 1.1% (inactive) |
| O=C(O)c1ccc(Cl)cc1N=Cc1nc(-c2ccc(Br)cc2)oc1O | -0.9% (inactive) |
| Cn1c(SCC(=O)NCc2ccc(Cl)cc2)nnc1-c1ccc(Cl)cc1 | -0.25% (inactive) |
| CC1(C)CC(=O)C2=C(C1)OC1=C(C(=O)CC(C)(C)C1)C2c1cn(Cc2ccc(Cl)cc2Cl)nc1-c1ccccc1 | -0.5% (inactive) |
| O=C(O)CCc1nn2c(=O)c3ccccc3nc2s1 | -0.2% (inactive) |
| COc1ccc(N=Cc2nc(-c3ccccc3Br)oc2O)c([N+](=O)[O-])c1 | 4.2% (inactive) |
| CSc1noc(-c2ccc(C(C)(C)C)cc2)c1C#N | 4.25% (inactive) |
| CCN(CC)C(=O)CSc1nc2ccccc2cc1C | 0.6% (inactive) |
| CCOC(=O)c1ccc(NC(=O)CC2C(=O)N(c3ccc(F)cc3)C(=O)N2Cc2cccs2)cc1 (stereo unspecified) | -1.9% (inactive) |
| CCCn1nnnc1NC(=S)NC(=O)c1cc2ccccc2o1 | 3.35% (inactive) |
| Cc1nc(SCSc2nc3ccccc3s2)nc2c1CCCC2 | 0.6% (inactive) |
| COc1ccc(-c2ccc(/C=c3\sc4nc5cc(C)c(C)cc5n4c3=O)o2)c([N+](=O)[O-])c1 | 0.8% (inactive) |
| C=CCC1NC(C)(C)Cc2ccccc21 (stereo unspecified) | -0.25% (inactive) |
| CSc1ncc(C(N)=O)c(N)n1 | -4% (inactive) |
| COc1ccccc1N1C(=O)NC(=O)/C(=C/c2cn(C(C)=O)c3ccccc23)C1=O | 10.3% (inactive) |
| Nc1cc(C(=O)OCC(=O)NC2CCCCCC2)ccc1Cl | -0.65% (inactive) |

| SMILES | inhibition |
| --- | --- |
| O=C(O)CNC(=O)c1ccc(Cl)c(Cl)c1 | -1.25% (inactive) |
| Cc1ccc(-c2noc(CN(C)C(=O)Nc3ccc(Cl)cc3)n2)cc1 | 0.05% (inactive) |
| CC1(C)COC(c2cccc(C#N)c2)OC1 | -1.45% (inactive) |
| CCN(C(=O)c1cccs1)c1cccc2ccccc12 | -1.8% (inactive) |
| C=CCNC(=O)c1ccc2nc(-c3ccco3)c(-c3ccco3)nc2c1 | 59.2% (active) |
| CC1=C(C(=O)OCC2CCCCC2)C(c2ccccc2OCc2ccccc2)NC(=O)N1 (stereo unspecified) | -1.8% (inactive) |
| CCN(CC)CCCN1C(=O)C2C3C=CC(C2C1=O)C1C2C(=O)N(CCCN(CC)CC)C(=O)C2C31 (stereo unspecified) | 0.8% (inactive) |
| Cc1ccc2cc(C#N)c(SCC(=O)Nc3ccccc3)nc2c1 | -0.85% (inactive) |
| C=CCSc1nc2c(c(=O)[nH]c(=O)n2C)n1C/C=C(\C)Cl | 3% (inactive) |
| O=C(O)C1C2CCC(C2)C1C(=O)NCCCN1CCCC1=O (stereo unspecified) | 1.45% (inactive) |
| COC(=O)C1=Cc2cc(Cl)ccc2OC1 | 0.15% (inactive) |
| COc1cc(C2C3=C(CC(C)(C)CC3=O)OC3=C2C(=O)CC(C)(C)C3)c(Br)cc1OCC(=O)O | 3.4% (inactive) |
| O=c1[nH]c(O)c(C=NCCCn2ccnc2)c(=O)[nH]1 | 5.6% (inactive) |
| COc1ccc2nc(SCC(=O)c3ccc(Cl)c(Cl)c3)[nH]c2c1 | -2.6% (inactive) |
| CC(=O)Nc1ccc(-c2nnc(-c3ccco3)o2)cc1 | -3.3% (inactive) |
| Oc1[nH]c2ccccc2c1C=NCCC1=CCCCC1 | 5.65% (inactive) |
| O=C(OC(C(=O)c1ccccc1)c1ccccc1)c1cccc(O)c1 (stereo unspecified) | -1% (inactive) |
| Cc1ccc(-c2nn(CCC(=O)Nc3cccc(C(F)(F)F)c3)c(=O)c3ccccc23)cc1 | 0.65% (inactive) |
| CC1(C)CC(CC#N)(c2ccccc2)CCO1 (stereo unspecified) | -1.15% (inactive) |
| FC(F)(F)c1cccc(CSc2ncn[nH]2)c1 | -0.7% (inactive) |
